Measurements from PubChem BioAssay AID1159580 (chemical genetic matrix, 2015).
Values joined by “and” are separate entries in the source; they are usually repeats but may differ in a detail not shown here. Equal entries are not always repeated. Screen size: about 5,500 compounds; about 2,000 (36%) were called active. Roughly 18% stayed inconclusive and do not appear here. Rule as the data show it: active = normalized growth mostly below about 0.91 (no sharp cut-off); inconclusive = no clear call, values can overlap the other calls; inactive = mostly above about 0.92. The list shows a part of the results.

Assay: chemical genetic growth profiling, strain panel (AID 1159580);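 also: tested at 20 µM; growth read once vehicle control cultures reached saturation at 30 °C; 1 = growth at the plate median or of vehicle wells; lower values mean less growth of the strain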
Conditions: growth OD

Measured: normalized growth

Cc1ccc(N(CC2=NCCN2)c2cccc(O)c2)cc1
inactive: S. cerevisiae deletion strains, locus YJR075W, strain HOC1, stronger effect = lower value 0.967 | S. cerevisiae deletion strains, locus YKL009W, strain mrt4, stronger effect = lower value 0.99 | S. cerevisiae deletion strains, locus YKL068W, stronger effect = lower value 1 | S. cerevisiae deletion strains, locus YKL085W, strain MDH1 (second series), stronger effect = lower value 1.03 | S. cerevisiae deletion strains, locus YKL085W, strain MDH1, stronger effect = lower value 1.03 | S. cerevisiae deletion strains, locus YKL160W, strain elf1, stronger effect = lower value 1.01 | S. cerevisiae deletion strains, locus YKL190W, strain CNB1, stronger effect = lower value 1.01 | S. cerevisiae deletion strains, locus YKR001C, strain vps1, stronger effect = lower value 1.01 | S. cerevisiae deletion strains, locus YKR026C, strain gcn3, stronger effect = lower value 1.03 | S. cerevisiae deletion strains, locus YKR091W, strain srl3, stronger effect = lower value 1 | S. cerevisiae deletion strains, locus YLL001W, strain dnm1, stronger effect = lower value 1 | S. cerevisiae deletion strains, locus YLL026W, stronger effect = lower value 1.02 | S. cerevisiae deletion strains, locus YLL041C, strain sdh2, stronger effect = lower value 1.01 | S. cerevisiae deletion strains, locus YLR027C, strain aat2, stronger effect = lower value 1.01 | S. cerevisiae deletion strains, locus YLR039C, strain RIC1, stronger effect = lower value 1.06 | S. cerevisiae deletion strains, locus YLR058C, strain SHM2, stronger effect = lower value 1.01 | S. cerevisiae deletion strains, locus YLR102C, strain apc9, stronger effect = lower value 1.01 | S. cerevisiae deletion strains, locus YLR113W, strain HOG1, stronger effect = lower value 1.04 | S. cerevisiae deletion strains, locus YLR221C, strain rsa3, stronger effect = lower value 0.998 | S. cerevisiae deletion strains, locus YLR258W, strain gsy2, stronger effect = lower value 1 | S. cerevisiae deletion strains, locus YLR262C, strain YPT6 (second series), stronger effect = lower value 1.02 | S. cerevisiae deletion strains, locus YLR262C, strain YPT6, stronger effect = lower value 1.02 | S. cerevisiae deletion strains, locus YLR268W, strain sec22, stronger effect = lower value 0.947 | S. cerevisiae deletion strains, locus YLR320W, strain mms22, stronger effect = lower value 0.987 | S. cerevisiae deletion strains, locus YLR330W, strain CHS5, stronger effect = lower value 1.01 | S. cerevisiae deletion strains, locus YLR342W, strain FKS1 (second series), stronger effect = lower value 1.04 | S. cerevisiae deletion strains, locus YLR342W, strain FKS1, stronger effect = lower value 1.02 | S. cerevisiae deletion strains, locus YLR357W, strain rsc2, stronger effect = lower value 1.02 | S. cerevisiae deletion strains, locus YLR370C, strain arc18, stronger effect = lower value 1.01 | S. cerevisiae deletion strains, locus YLR371W, strain rom2, stronger effect = lower value 1.01 | S. cerevisiae deletion strains, locus YLR384C, strain iki3, stronger effect = lower value 1.02 | S. cerevisiae deletion strains, locus YLR418C, strain cdc73, stronger effect = lower value 0.955 | S. cerevisiae deletion strains, locus YML016C, strain PPZ1, stronger effect = lower value 1.01 | S. cerevisiae deletion strains, locus YML120C, strain ndi1, stronger effect = lower value 0.999 | S. cerevisiae deletion strains, locus YML124C, strain tub3, stronger effect = lower value 1.02 | S. cerevisiae deletion strains, locus YMR058W, strain fet3, stronger effect = lower value 1.02 | S. cerevisiae deletion strains, locus YMR078C, strain ctf18, stronger effect = lower value 1 | S. cerevisiae deletion strains, locus YMR125W, strain sto1, stronger effect = lower value 1.04 | S. cerevisiae deletion strains, locus YMR129W, stronger effect = lower value 1 | S. cerevisiae deletion strains, locus YMR205C, strain PFK2, stronger effect = lower value 1.02 | S. cerevisiae deletion strains, locus YMR223W, strain ubp8, stronger effect = lower value 0.973 | S. cerevisiae deletion strains, locus YMR231W, strain pep5, stronger effect = lower value 1.02 | S. cerevisiae deletion strains, locus YMR263W, strain SAP30, stronger effect = lower value 0.989 | S. cerevisiae deletion strains, locus YMR307W, strain GAS1, stronger effect = lower value 0.988 and 0.994 | S. cerevisiae deletion strains, locus YNL067W, strain RPL9B, stronger effect = lower value 0.967 | S. cerevisiae deletion strains, locus YNL071W, strain lat1, stronger effect = lower value 1.01 | S. cerevisiae deletion strains, locus YNL128W, strain TEP1, stronger effect = lower value 0.988 | S. cerevisiae deletion strains, locus YNL153C, strain GIM3, stronger effect = lower value 0.983 | S. cerevisiae deletion strains, locus YNL175C, strain NOP13, stronger effect = lower value 1.02 | S. cerevisiae deletion strains, locus YNL183C, strain NPR1, stronger effect = lower value 0.99 | S. cerevisiae deletion strains, locus YNL197C, strain WHI3, stronger effect = lower value 1.03 | S. cerevisiae deletion strains, locus YNL209W, strain ssb2, stronger effect = lower value 1.04 | S. cerevisiae deletion strains, locus YNL224C, strain SQS1, stronger effect = lower value 1.06 | S. cerevisiae deletion strains, locus YNL233W, strain BNI4, stronger effect = lower value 0.966 | S. cerevisiae deletion strains, locus YNL248C, strain rpa49, stronger effect = lower value 1.03 | S. cerevisiae deletion strains, locus YNL271C, strain bni1, stronger effect = lower value 0.998 | S. cerevisiae deletion strains, locus YNL307C, strain MCK1, stronger effect = lower value 0.969 | S. cerevisiae deletion strains, locus YNL322C, strain KRE1 (second series), stronger effect = lower value 1.01 | S. cerevisiae deletion strains, locus YNL322C, strain KRE1, stronger effect = lower value 1 and 0.995 | S. cerevisiae deletion strains, locus YNR049C, strain mso1, stronger effect = lower value 1.02 | S. cerevisiae deletion strains, locus YNR052C, strain pop2, stronger effect = lower value 0.998 | S. cerevisiae deletion strains, locus YOL006C, strain TOP1, stronger effect = lower value 0.967 | S. cerevisiae deletion strains, locus YOL012C, strain htz1 1.24 | S. cerevisiae deletion strains, locus YOL147C, strain pex11, stronger effect = lower value 1.01 | S. cerevisiae deletion strains, locus YOR001W, strain rrp6, stronger effect = lower value 0.993 | S. cerevisiae deletion strains, locus YOR061W, strain CKA2, stronger effect = lower value 1.02 | S. cerevisiae deletion strains, locus YOR069W, strain VPS5, stronger effect = lower value 1.06 | S. cerevisiae deletion strains, locus YOR070C, strain gyp1, stronger effect = lower value 1 | S. cerevisiae deletion strains, locus YOR080W, strain dia2, stronger effect = lower value 1.04 | S. cerevisiae deletion strains, locus YOR083W, strain WHI5 (second series), stronger effect = lower value 1.03 | S. cerevisiae deletion strains, locus YOR083W, strain WHI5, stronger effect = lower value 0.969 | S. cerevisiae deletion strains, locus YOR106W, strain vam3, stronger effect = lower value 1.03 | S. cerevisiae deletion strains, locus YOR136W, strain idh2, stronger effect = lower value 1.01 | S. cerevisiae deletion strains, locus YOR144C, strain elg1, stronger effect = lower value 1.01 | S. cerevisiae deletion strains, locus YOR184W, strain ser1, stronger effect = lower value 0.975 | S. cerevisiae deletion strains, locus YOR231W, strain MKK1, stronger effect = lower value 1.02 | S. cerevisiae deletion strains, locus YOR265W, strain rbl2, stronger effect = lower value 1 | S. cerevisiae deletion strains, locus YOR270C, strain vph1, stronger effect = lower value 1.06 | S. cerevisiae deletion strains, locus YOR290C, strain snf2, stronger effect = lower value 1.02 | S. cerevisiae deletion strains, locus YOR316C, strain cot1, stronger effect = lower value 1.01 | S. cerevisiae deletion strains, locus YPL051W, strain arl3, stronger effect = lower value 1 | S. cerevisiae deletion strains, locus YPL055C, strain LGE1, stronger effect = lower value 0.908 | S. cerevisiae deletion strains, locus YPL078C, strain atp4, stronger effect = lower value 1.02 | S. cerevisiae deletion strains, locus YPL106C, strain sse1, stronger effect = lower value 1.01 | S. cerevisiae deletion strains, locus YPL240C, strain hsp82, stronger effect = lower value 1 | S. cerevisiae deletion strains, locus YPL241C, strain CIN2, stronger effect = lower value 1.04 and 1.01 | S. cerevisiae deletion strains, locus YPL256C, strain CLN2, stronger effect = lower value 1.05 | S. cerevisiae deletion strains, locus YPR119W, strain clb2, stronger effect = lower value 1 | S. cerevisiae deletion strains, locus YPR141C, strain kar3, stronger effect = lower value 1 | S. cerevisiae deletion strains, locus YPR163C, strain tif3, stronger effect = lower value 0.991 | S. cerevisiae deletion strains, locus YPR167C, strain met16, stronger effect = lower value 1.01 | S. cerevisiae deletion strains, strain wtn01, stronger effect = lower value 0.977 | S. cerevisiae strains, strain wild type, stronger effect = lower value 1
active: S. cerevisiae deletion strains, locus YML032C, strain rad52, stronger effect = lower value 0.819 | S. cerevisiae deletion strains, locus YNL250W, strain rad50, stronger effect = lower value 0.841 | S. cerevisiae deletion strains, locus YNL298W, strain CLA4, stronger effect = lower value 0.899
